MITF act: increases MITF-driven TRPM1 promoter luciferase signal. SK-MEL-5 TRPM1-promoter luciferase, 24 h; % of positive control, neutral wells = 0. activation, % at 12.5 µM. actives 0.75% (n = 300,000);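 active = mean activation of at least 80% with every replicate also reaching 80%; inconclusive = mean reaches 80% but some replicate falls short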;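 also: 0% = neutral control wells and 100% = parthenolide positive control wells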
Wnt bcat act: activators of Wnt/beta-catenin signaling | Wnt/beta-catenin reporter cell assay, activator, plate reader | activation, % at 9.35 µM | actives 1.2% (n = 300,000) | AID 743398; in the data active = activation above about 30%, passing the limit was not always enough; inconclusive = no clear call, values can overlap the other calls;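 also: 0% = neutral control wells and 100% = positive control wells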
HSF1 activator: increases HSF-1 driven luciferase reporter signal; NIH3T3-HGL HSF-1 luciferase reporter, MG132, 8 h; 100% = twice DMSO control signal; AID 504408; activation, % at 9 µM; actives 1.7% (n = 300,000);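 active = mean replicate activation of at least 50% with a set share of replicates each reaching 50%; inconclusive = only one of those two conditions met; inactive = mean below 50% and too few replicates reaching it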;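 also: 0% = median of the neutral control wells and 100% = twice that signal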
SMARCA2 act: increases SMARCA2 function in MMTV reporter cells. MG213 cells, MMTV-luciferase reporter, dexamethasone, overnight. activation, % at 9.1 µM. actives 1% (n = 370,000). AID 652017; in the data active = activation above about 7.8%;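 also: 0% = vehicle wells and 100% = reference activator wells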
HSF1 inh: HSF1 inhibition. NIH3T3-HGL HSE-luciferase, MG132-induced, luminescence 8 h; active compounds read low. activity change, negative = inhibition, % at 7.5 µM (by protocol). actives 0.77% (n = 300,000). AID 2098;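 active = more than half of replicate wells show activity change below -50%, luminescence cut by over half; inconclusive = some wells, but at most half, below -50%; inactive = no replicate well below -50%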;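 also: luciferase reports HSF-1 transcriptional activity via heat shock element; 0% = median of DMSO wells and -100% = zero luminescence signal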
esBAF inh: inhibitors of esBAF chromatin remodeling in mouse ES cells; actives 2% (n = 350,000); Bmi1-luciferase knock-in reporter, 24 h; 100% = twice the neutral-well signal; AID 602393; reporter increase, % at 12.5 µM; in the data active = activation above about 40%; inconclusive = no clear call, values can overlap the other calls;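 also: 0% = median of the plate's neutral control wells and 100% = double that signal; a rise in the Bmi1 reporter signal indicates esBAF inhibition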
* marks the source's active call; other numbers are inactive results. Only some compounds are listed: those with a hit (about 4.3% of all), similar ones and a draw of the others.

What do the screens show for `CC(=O)N1[C@H](CNC(=O)CN2CCOCC2)[C@H](c2ccccc2)[C@@H]1CO`?
esBAF inh: 1.7

How did Cc1nn(-c2ccccc2C(=O)O)c(=O)c2ccccc12 do in these assays?
MITF act: 5.5; Wnt bcat act: -2.1; HSF1 activator: 3.4; SMARCA2 act: -4.0; HSF1 inh: -7.7; esBAF inh: -3.5

How did C=CCOc1ccc(/C=C/C(C)=N\O)cc1 do in these assays?
Wnt bcat act: 37.5*; HSF1 activator: 16.9; SMARCA2 act: 6.4; HSF1 inh: 12.4; esBAF inh: 34.0

What do the screens show for `C[C@@H]1CCCCO[C@@H](CN(C)Cc2ccc(Cl)c(Cl)c2)[C@@H](C)CN([C@@H](C)CO)C(=O)c2cc(NC(=O)C3CCCCC3)ccc2O1`?
esBAF inh: 3.7

What do the screens show for `O=C(Cc1ccccc1)N/N=C/C=C/c1ccccc1[N+](=O)[O-]`?
Wnt bcat act: 34.8*; HSF1 activator: 3.9; SMARCA2 act: -1.0; HSF1 inh: 1.4

How did C[C@@H]1CN([C@H](C)CO)C(=O)c2cc(C#CC3CC3)cnc2O[C@H]1CN(C)C(=O)c1ccccc1 do in these assays?
esBAF inh: 2.6

How did O=C(N/N=C/c1cccc(O)c1)c1ccc(COc2ccc3c(c2)CCC3)o1 do in these assays?
MITF act: 25.6; SMARCA2 act: 4.6; esBAF inh: 51.6*

Results for CCCCOc1ccc(C(=O)Nc2cccc(C)n2)cc1 ?
MITF act: 102.5*; HSF1 activator: 57.2*; SMARCA2 act: -4.2; HSF1 inh: 31.3; esBAF inh: 20.7

How did C[C@H](CO)N1C[C@H](C)[C@H](CN(C)Cc2cccc(F)c2)Oc2cc(C#CC3CC3)ccc2S1(=O)=O do in these assays?
esBAF inh: -0.7

What do the screens show for `COc1ccccc1C(=O)O/N=C(\N)c1ccccn1`?
Wnt bcat act: 53.9*; HSF1 activator: -9.6; SMARCA2 act: -1.0; HSF1 inh: 13.7; esBAF inh: -36.3

Results for O=C1/C(=C/c2ccccc2Cl)SC(=S)N1CCC(=O)N1CCCCC1CCO (stereo unspecified) ?
MITF act: -6.5; Wnt bcat act: -2.6; HSF1 activator: 68.3*; SMARCA2 act: -1.8; HSF1 inh: 39.2; esBAF inh: 4.0

How did Cn1c(SCC(=O)c2ccccc2)nnc1-c1ccccn1 do in these assays?
Wnt bcat act: 56.9*; HSF1 activator: 28.0; SMARCA2 act: -4.4; HSF1 inh: 27.9; esBAF inh: 35.7

Results for COc1ccccc1-c1nnc(SC2CCc3ccccc3NC2=O)s1 (stereo unspecified) ?
MITF act: 0.2; HSF1 activator: -63.4; SMARCA2 act: -1.7; HSF1 inh: -51.9*; esBAF inh: -21.3

What do the screens show for `Cc1oc(S(=O)(=O)N(C)C)cc1C(=O)Nc1ccc(Cl)cc1`?
MITF act: -9.9; Wnt bcat act: -1.6; HSF1 activator: 54.6*; SMARCA2 act: -6.2; HSF1 inh: 14.6

Results for COc1ccc(NC(=O)n2ncc3c(C)cccc32)cc1 ?
MITF act: 38.0; Wnt bcat act: 39.2*; HSF1 activator: 59.7*; SMARCA2 act: 3.0; HSF1 inh: 39.2; esBAF inh: 39.0

Results for Cc1nc(-c2ccc(NC(=O)c3ccc(Br)o3)cc2)cs1 ?
MITF act: 44.8; Wnt bcat act: 23.5; HSF1 activator: 52.8*; SMARCA2 act: 1.8; HSF1 inh: 23.9; esBAF inh: 7.3

Results for COc1ccc(NC(=O)NC[C@@H]2CC[C@@H](Cc3ccc(-c4ccccc4)cc3)O2)cc1 ?
MITF act: 24.7; Wnt bcat act: 13.5; SMARCA2 act: 0.1; esBAF inh: 20.7

What do the screens show for `C[C@@H]1CN([C@H](C)CO)C(=O)c2cc(NC(=O)Nc3cccc4ccccc34)ccc2O[C@@H](C)CCCCO[C@H]1CN(C)Cc1ccccc1`?
esBAF inh: 0.8

What do the screens show for `CCCc1ccc2oc(C(=O)NCCN3CCCC(O)C3)c(C)c2c1` (stereo unspecified)?
MITF act: 43.9; Wnt bcat act: 0.4; HSF1 activator: 62.0*; SMARCA2 act: 1.2; HSF1 inh: 33.2

What do the screens show for `CSCc1ccc(C(=O)Nc2cccc(C)c2C)cc1`?
MITF act: 111.9*; Wnt bcat act: 34.2*; HSF1 activator: 46.4; SMARCA2 act: 4.5; HSF1 inh: 12.0

What do the screens show for `CC(C)NC(=O)Nc1cccc2c1O[C@@H](CN(C)Cc1ccc(Cl)c(Cl)c1)[C@@H](C)CN([C@@H](C)CO)C2=O`?
esBAF inh: 1.0

How did Cc1cccc(-c2nc3cc(NC(=O)C4CCCO4)ccc3o2)c1 (stereo unspecified) do in these assays?
MITF act: 7.8; Wnt bcat act: 17.0; HSF1 activator: -39.2; SMARCA2 act: 0.7; HSF1 inh: -31.5

How did O=C(COC(=O)c1c(F)cccc1Cl)NC1CCCC1 do in these assays?
MITF act: 29.0; Wnt bcat act: 3.3; HSF1 activator: 19.9; SMARCA2 act: -1.5; HSF1 inh: -1.1; esBAF inh: 49.6*

What do the screens show for `CC(/C=N/NC(=O)c1ccncc1)=C\c1ccccc1`?
MITF act: 22.2; Wnt bcat act: 5.7; HSF1 activator: 13.1; SMARCA2 act: -0.9; HSF1 inh: 1.0; esBAF inh: 13.3

How did NC(=O)c1cc2cc(Br)ccc2oc1=NCc1ccccc1 do in these assays?
MITF act: 42.1; HSF1 activator: 190.1*; SMARCA2 act: 0.8; HSF1 inh: 142.4; esBAF inh: -5.6

What do the screens show for `C[C@H]1CN([C@@H](C)CO)C(=O)c2ccccc2-c2ccccc2CO[C@H]1CN(C)Cc1ccc(F)cc1`?
esBAF inh: -5.0

How did C=CCC1(CC=C)CCCN1C(=O)C1CCC(=O)N(CCc2ccccc2)C1 (stereo unspecified) do in these assays?
MITF act: 103.1*; Wnt bcat act: 29.0; HSF1 activator: 35.7; SMARCA2 act: 0.2; HSF1 inh: 30.4; esBAF inh: 8.8

What do the screens show for `O=C(Nc1ccc2c(c1)OCO2)C1CCCN(S(=O)(=O)c2cccs2)C1` (stereo unspecified)?
MITF act: -15.8; HSF1 activator: -0.2; HSF1 inh: 0.9; esBAF inh: 3.0

What do the screens show for `CC(=O)NC[C@H]1[C@@H](c2ccc(-c3cccnc3)cc2)[C@H](CO)N1C(=O)C1CC1`?
esBAF inh: 0.0

How did CC(C)CN=C(NS(=O)(=O)c1ccccc1)C(Cl)(Cl)Cl do in these assays?
MITF act: -85.8; Wnt bcat act: 0.6; HSF1 activator: -76.8; SMARCA2 act: -7.8; HSF1 inh: -74.1*

Results for COc1ccc(-c2cn3ccccc3n2)cc1[N+](=O)[O-] ?
MITF act: 74.5; HSF1 activator: 54.8*; SMARCA2 act: 3.8; HSF1 inh: 27.9

Source: PubChem (several laboratories)
